Data published in PubChem BioAssay AID1220 (Sanford-Burnham Center for Chemical Genomics, 2008).
About 1,300 (0.68%) of roughly 190,000 compounds were called active. The sample holds actives, similar compounds and a random draw of the others, so the mix is not that of the screen. Unmarked numbers belong to inactive results. Rule as the data show it: active = inhibition above about 50%; inactive = the rest.

target: Mannose-6-phosphate isomerase (Homo sapiens) (UniProt P34949); test: human PMI inhibitors, high substrate, primary screen, biochemical, fluorescence intensity, high mannose 6-phosphate (AID 1220); conditions: recombinant PMI enzyme, coupled fluorescence intensity; at 20 µM; stronger effect = higher value
Sequence (P34949 whole entry, looked up): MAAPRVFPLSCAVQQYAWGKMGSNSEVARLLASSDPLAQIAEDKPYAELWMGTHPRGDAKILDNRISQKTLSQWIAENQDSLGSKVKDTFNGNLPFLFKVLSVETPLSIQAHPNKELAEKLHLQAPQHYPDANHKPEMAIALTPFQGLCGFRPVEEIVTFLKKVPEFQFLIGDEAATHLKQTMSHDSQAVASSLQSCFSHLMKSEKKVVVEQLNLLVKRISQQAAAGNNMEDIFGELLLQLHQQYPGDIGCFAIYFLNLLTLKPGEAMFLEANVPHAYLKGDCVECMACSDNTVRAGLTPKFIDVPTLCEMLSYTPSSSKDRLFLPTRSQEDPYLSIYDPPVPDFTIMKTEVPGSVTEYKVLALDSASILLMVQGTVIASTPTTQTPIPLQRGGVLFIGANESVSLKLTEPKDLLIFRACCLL

| Structure (SMILES) | inhibition |
| --- | --- |
| CCOC(=O)c1c(/N=C/c2cc(C)ccc2O)sc2c1CCN(C)C2 | -5.7% |
| Cc1cccc(N2C(=O)CC(N3CCOCC3)C2=O)c1 (configuration not stated) | -1.5% |
| Cc1ccc(N)c2c1OCCC2=O | 57.7% (active) |
| COc1ccc(-c2oc3ncnc(N)c3c2-c2ccccc2)cc1 | 5.7% |
| Cc1cccc(N=Cc2cc3c(cc2[N+](=O)[O-])OCO3)c1 | 62.2% (active) |
| CC1(C)CC(=O)C(C=Nc2ccc(N)cc2)=C(O)C1 | 33.3% |
| COc1cc(NC(=O)NS(=O)(=O)c2ccc(C)cc2)cc(OC)c1 | 41% |
| CCCn1c(SCC(=O)C(C)(C)C)nc2ccccc21 | -8.2% |
| COc1ccc(C)cc1NC(=O)c1ccoc1C | 3.7% |
| Cc1nc2ccc(NC(=S)N3CCOCC3)cc2nc1C | 45.1% |
| COCCNC(=O)CSc1nc2ccccc2c(=O)n1CCCC(=O)NCc1ccccc1 | -3% |
| O=C(O)C1CCCN1c1ncccc1[N+](=O)[O-] (configuration not stated) | 50.8% (active) |
| NC(=O)COC(=O)c1cccc(NS(=O)(=O)/C=C/c2ccccc2)c1 | 4.6% |
| C=C1C(=O)[C@@]23[C@H](O)C[C@@H]4C(C)(C)CC[C@H](O)[C@@]4(C)[C@@H]2CC[C@@H]1[C@H]3O | 3.9% |
| O=C(c1ccco1)N1CCN(C(c2ccc(F)cc2)c2nnnn2Cc2cccs2)CC1 (configuration not stated) | -6% |
| Cc1cccnc1NCc1ccc(O)c2ncccc12 | 63.6% (active) |
| CC(C)NC(=O)COc1ccccc1C#N | -4.6% |
| CC(=O)Nc1c([N+](=O)[O-])cc2[nH]c(=O)[nH]c2c1[N+](=O)[O-] | 56.9% (active) |
| CCOC(=O)N/C(N)=N/c1nc2ccccc2s1 | -3.7% |
| NC(=O)C1=C[C@H](c2csc3ccccc23)C[C@H](OCCCCO)O1 | 63.4% (active) |
| CSc1ccccc1NC(=O)CCn1c(=O)sc2ccccc21 | -0.9% |
| CN(C)S(=O)(=O)c1ccc(NC(=O)N2CCOCC2)cc1 | -1.8% |
| CCOc1ccc(NC2CCN(C(C)=O)CC2)cc1 | 33.1% |
| CCCC(=O)NCCc1nc2ccccc2n1CC(=O)c1ccccc1 | 4.9% |

| Structure (SMILES) | inhibition |
| --- | --- |
| O=c1[nH][nH]c(C(F)(F)F)c1C=Nc1ccccc1Cl | -6.7% |
| CCCCS(=O)(=O)Nc1ccc(C)cn1 | 57.3% (active) |
| Cc1ccsc1/C=N/N=C1\C(=O)Nc2ccccc21 | 5.3% |
| CSc1nc2ccccc2n1CC(=O)Nc1cc(C(F)(F)F)ccc1N1CCOCC1 | -1.6% |
| CN(c1ncc(C(F)(F)F)cc1Cl)N1C(=O)c2cccc([N+](=O)[O-])c2C1=O | 6.1% |
| Cc1ccc(-n2nc3ccc(NC(=O)C(C)C)cc3n2)cc1 | 13.3% |
| CCOC(=O)c1cc2occc2n1CC(=O)Nc1ccc(OC)cc1OC | 9% |
| COc1ccc([N+](=O)[O-])cc1NC(=O)CC(c1ccccc1)c1ccccc1 | 7.4% |
| C=CCN(CC=C)C(=S)Nc1ccc(OC)c(OC)c1 | 20.1% |
| COC(=O)c1ccccc1NC(=O)CSc1nc(-c2ccco2)cc(C(F)(F)F)n1 | 12.4% |
| C=CCn1c(COc2ccccc2F)nnc1SCC(=O)NC(=O)NCc1ccco1 | -4% |
| CCn1c2ccccc2c2cc(NC(=O)C(=O)N3CCOCC3)ccc21 | 50.2% (active) |
| O=C(/C=C/c1ccccc1Cl)Nc1ccncc1 | -5.1% |
| O=c1oc2c(CN3CCOCC3)c(O)ccc2c2c1CCC2 | 14.1% |
| O=C(NC12CC3CC(CC(C3)C1)C2)c1cc2nc(-c3ccco3)cc(C(F)(F)F)n2n1 | 7.3% |
| COc1ccc(Oc2coc3cc(OC(=O)/C=C/c4ccccc4)ccc3c2=O)cc1 | 6.5% |
| CCOC(=O)N1CCC(NC(=O)c2ccc3c(c2)N(Cc2ccc(C)cc2)CCS3)CC1 | 24.9% |
| CCOc1cc(N2CCOCC2)c(OCC)cc1NC(=O)C1CCCC1 | -1% |
| COc1cc(Sc2ccc(C)cc2)c(OC)cc1N | 67.2% (active) |
| N#CCSc1nnc(C2CCCCC2)n1-c1ccccc1 | 11.9% |
| Cc1ccc2c(C)[nH]c(=O)cc2c1 | 8.1% |
| COc1ccccc1CNC(=O)Nc1cccs1 | -15.1% |
| COc1ccc(/C=N/Nc2nonc2N)cc1OC | -6.6% |
